Source: PubChem BioAssay (NCI)
The panel holds about 79,000 compounds, 15% with a hit somewhere; the sample as a whole holds those more often. The source made the active and inactive calls. Cut-off read from the data, not from the text of the source: active = growth inhibition above about 70%; inactive = the rest.

What was measured:
[1] = NCI Yeast Anticancer Drug Screen. Data for the mec2-1 strain (AID 157); conditions: S. cerevisiae mec2-1 strain, active compounds read high
Outline: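 Using mec2-1 yeast: add compound, measure growth, express inhibition versus vehicle-treated cultures.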

[2] = NCI Yeast Anticancer Drug Screen. Data for the rad14 strain (AID 159);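 note: 0% = growth of vehicle-treated control cultures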; conditions: S. cerevisiae rad14 strain growth inhibition, active compounds read high
Outline: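 Screen for anticancer potential: a yeast strain altered in DNA damage repair is grown with compound, and reduced growth is quantified against vehicle controls.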

[3] = NCI Yeast Anticancer Drug Screen. Data for the sgs1 mgt1 strain (AID 161);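 note: 0% = growth of cultures given vehicle only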; conditions: S. cerevisiae sgs1 mgt1 strain, active compounds read high
Outline: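 This yeast growth screen uses a strain with defined DNA-repair lesions; compound-treated growth is compared with vehicle-treated growth.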

[4] = NCI Yeast Anticancer Drug Screen. Data for the CLN2oe strain (AID 163);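 note: 0% = growth of vehicle-only control cultures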; conditions: S. cerevisiae CLN2oe strain, active compounds read high
Outline: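 Whole-cell yeast growth assay. A strain engineered for altered cell-cycle control received compound, and inhibition relative to vehicle-treated cultures was recorded.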

[5] = NCI Yeast Anticancer Drug Screen. Data for the cln2 rad14 strain (AID 165);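 note: 0% = growth equal to vehicle treated cultures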; conditions: S. cerevisiae cln2 rad14 strain, active compounds read high
Outline: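 Yeast strain cln2 rad14, bearing defects in cell cycle control and DNA repair, serves as the test system; values reflect growth inhibition compared with vehicle.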

[6] = NCI Yeast Anticancer Drug Screen. Data for the bub3 strain (AID 167); conditions: S. cerevisiae bub3 mutant strain, active compounds read high
Outline: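 Screening used yeast with an engineered genetic alteration affecting cell cycle control. Compound-exposed cultures were compared with vehicle cultures, and reduced growth was taken as inhibition.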

[7] = NCI Yeast Anticancer Drug Screen. Data for the wt2 strain (AID 169);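 note: 0% = growth of vehicle-treated yeast cultures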; conditions: S. cerevisiae wt2 strain growth inhibition, active compounds read high
Outline: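 Treated yeast vs. vehicle-treated yeast: growth inhibition determined.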

[8] = NCI Yeast Anticancer Drug Screen. Data for the mlh1 strain (AID 171);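 note: 0% = growth of vehicle-treated control cultures of the same strain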; conditions: S. cerevisiae mlh1 strain growth inhibition, active compounds read high
Outline: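 A yeast strain with a defined genetic lesion serves as the test organism. Cultures receive compound or vehicle, and growth is measured.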

[9] = NCI Yeast Anticancer Drug Screen. Data for the sgs1 strain (AID 173);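 note: 0% = growth of vehicle-only control cultures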; conditions: S. cerevisiae sgs1 mutant, active compounds read high
Outline: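 A genetically defined yeast mutant is incubated with the test compound, and its growth is compared to that of the same strain given vehicle.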

[10] = NCI Yeast Anticancer Drug Screen. Data for the mlh1 rad18 strain (AID 175); conditions: S. cerevisiae mlh1 rad18 strain growth inhibition, active compounds read high
Outline: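 Steps: expose repair-defective yeast to compound; measure growth; express inhibition against vehicle-treated controls.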

[11] = NCI Yeast Anticancer Drug Screen. Data for the rad18 strain (AID 177); conditions: S. cerevisiae rad18 mutant growth inhibition, active compounds read high
Outline: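 Measured value is growth inhibition of a yeast strain bearing a DNA repair alteration, referenced to vehicle-treated cells.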

[12] = NCI Yeast Anticancer Drug Screen. Data for the rad52 strain (AID 147);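 note: 0% = growth of vehicle-treated control cultures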; conditions: S. cerevisiae rad52 mutant growth inhibition, active compounds read high
Outline: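 Here a repair-compromised yeast strain receives each compound; its growth is then quantified and normalised to vehicle-only controls.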

[13] = NCI Yeast Anticancer Drug Screen. Data for the wt1 strain (AID 149);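 note: 0% = growth of vehicle-treated wt1 cultures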; conditions: S. cerevisiae wt1 strain (SPY 50644) growth inhibition, active compounds read high
Outline: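 Using yeast strain wt1, compound-induced growth inhibition was determined against vehicle-treated cultures.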

[14] = NCI Yeast Anticancer Drug Screen. Data for the rad50EPP+ strain (AID 151);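 note: 0% = growth of vehicle-treated control cultures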; conditions: S. cerevisiae rad50 mutant strain, active compounds read high
Outline: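 Read-out is yeast growth inhibition relative to vehicle; cells used were the rad50EPP+ strain.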

[15] = NCI Yeast Anticancer Drug Screen. Data for the mgt1 strain (AID 153); conditions: S. cerevisiae mgt1 mutant growth inhibition, active compounds read high
Outline: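 Measured: inhibition of mgt1 yeast growth by compound, normalized to vehicle-treated cultures.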

[16] = NCI Yeast Anticancer Drug Screen. Data for the rad50 strain (AID 155);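 note: 0% = growth of vehicle-only cultures of the same strain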; conditions: S. cerevisiae rad50 strain growth inhibition, active compounds read high
Outline: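 Relative growth inhibition (compound vs vehicle) was measured in yeast with a defined repair-gene alteration.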

[17] = at 5.0 µM (retest, dose inferred, filed as 0.5)
[18] = at 50.0 µM (retest, dose inferred, filed as 5.0)

Measured: growth inhibition

CCCCNC1CCC2(SCCS2)c2[nH]c3ccccc3c21 (stereo unspecified)
inactive: [1]; [17] 4% | [1]; at 11.0 µM -2% | [1]; at 33.0 µM -4% | [1]; [18] -14% | [1]; at 100.0 µM 7% | [2]; at 1.2 µM 6% | [2]; at 3.7 µM 0% | [2]; at 11.0 µM 4% | [2]; at 33.0 µM 1% | [2]; at 100.0 µM 9% | [3]; [17] -5% | [3]; [18] 21% | [4]; at 1.2 µM 10% | [4]; at 3.7 µM -4% | [4]; at 11.0 µM 0% | [4]; at 33.0 µM -1% | [4]; at 100.0 µM 6% | [5]; [17] -7% | [5]; [18] 31% | [6]; at 1.2 µM -6% | [6]; at 3.7 µM 1% | [6]; [17] -16% | [6]; at 11.0 µM 6% | [6]; at 33.0 µM -1% | [6]; [18] 17% | [6]; at 100.0 µM 3% | [7]; at 1.2 µM 1% | [7]; at 3.7 µM 2% | [7]; at 11.0 µM 3% | [7]; at 33.0 µM 3% | [7]; at 100.0 µM 8% | [8]; at 1.2 µM 5% | [8]; at 3.7 µM -2% | [8]; at 11.0 µM 4% | [8]; at 33.0 µM -1% | [8]; at 100.0 µM 6% | [9]; at 1.2 µM 0% | [9]; at 3.7 µM -2% | [9]; at 11.0 µM -1% | [9]; at 33.0 µM -3% | [9]; at 100.0 µM 3% | [10]; [17] 1% | [10]; [18] 21% | [11]; at 1.2 µM 2% | [11]; at 3.7 µM -4% | [11]; at 11.0 µM -4% | [11]; at 33.0 µM -18% | [11]; at 100.0 µM 4%
active: [1]; at 50.0 µM 91.2% | [3]; at 50.0 µM 85.2% | [5]; at 50.0 µM 89.5% | [6]; at 50.0 µM 88.2% | [10]; at 50.0 µM 84.7%

COc1cccc(/C=N/C(/N=C/c2cccc(OC)c2O)c2cccc(OC)c2O)c1O
inactive: [12]; at 1.2 µM 1% | [12]; at 3.7 µM 5% | [12]; at 11.0 µM 23% | [12]; at 33.0 µM 67% | [13]; at 1.2 µM -1% | [13]; at 3.7 µM 1% | [13]; at 11.0 µM 7% | [13]; at 33.0 µM 26% | [14]; at 1.2 µM 2% | [14]; at 3.7 µM 15% | [14]; at 11.0 µM 61% | [15]; at 1.2 µM -1% | [15]; at 3.7 µM -2% | [15]; at 11.0 µM 5% | [15]; at 33.0 µM 36% | [16]; at 1.2 µM 4% | [16]; at 3.7 µM -28% | [16]; [17] 19% | [16]; at 11.0 µM 52% | [1]; at 1.2 µM -1% | [1]; at 3.7 µM 2% | [1]; [17] -4% | [1]; at 11.0 µM 8% | [1]; at 33.0 µM 25% | [1]; [18] 27% | [2]; at 1.2 µM 1% | [2]; at 3.7 µM 6% | [2]; at 11.0 µM 19% | [3]; [17] 4% | [4]; at 1.2 µM -2% | [4]; at 3.7 µM 3% | [4]; at 11.0 µM 8% | [4]; at 33.0 µM 20% | [4]; at 100.0 µM 54% | [5]; [17] -1% | [5]; [18] 34% | [5]; at 50.0 µM 45% | [6]; at 1.2 µM -2% | [6]; at 3.7 µM -1% | [6]; [17] -5% | [6]; at 11.0 µM 1% | [6]; at 33.0 µM 39% | [6]; [18] 43% | [6]; at 50.0 µM 67% | [7]; at 1.2 µM 0% | [7]; at 3.7 µM 7% | [7]; at 11.0 µM 4% | [7]; at 33.0 µM 24% | [8]; at 1.2 µM 0% | [8]; at 3.7 µM 2% | [8]; at 11.0 µM 7% | [8]; at 33.0 µM 33% | [9]; at 1.2 µM -1% | [9]; at 3.7 µM 3% | [9]; at 11.0 µM 19% | [9]; at 33.0 µM 67% | [10]; [17] 4% | [10]; [18] 65% | [11]; at 1.2 µM -1% | [11]; at 3.7 µM 9% | [11]; at 11.0 µM 21% | [11]; at 33.0 µM 68%
active: [12]; at 100.0 µM 97% | [13]; at 100.0 µM 91% | [14]; at 33.0 µM 93% | [14]; at 100.0 µM 98% | [15]; at 100.0 µM 98% | [16]; at 33.0 µM 87% | [16]; [18] 79% | [16]; at 50.0 µM 89.5% | [16]; at 100.0 µM 97% | [1]; at 50.0 µM 87% | [1]; at 100.0 µM 96% | [2]; at 33.0 µM 73% | [2]; at 100.0 µM 99% | [3]; [18] 71% | [3]; at 50.0 µM 86.7% | [6]; at 100.0 µM 98% | [7]; at 100.0 µM 93% | [8]; at 100.0 µM 97% | [9]; at 100.0 µM 98% | [10]; at 50.0 µM 94.8% | [11]; at 100.0 µM 98%
